# Reference: the supplement of paper PMC8728848
# Only a selection was taken, and the strongest signals are over-represented in it overall.
# B1: rAAL-2 (Agrocybe aegerita) (protein)
# chain: MTSNVITQDLPIPVASRGFADIVGFGLDGVVIGRNAVNLQPFLAVKNFAQNAGGWLTTKHVRLIADTTGTGKGDIVGFGNAGVYVSVNNGKNTFADPPKMVIANFGYDAGGWRVEKHLRYLADIRKIGRADIIGFGEKGVLVSRNNGGLNFGPATLVLKDFGYDAGGWRLDRHLRFLADVTGNGHLDIVGFGDKHVFISRNNGDGTFAPAKSVIDNFCIDAGGWKIGDHPRFVADLTGDGTADIIGCGKAGCWVALNNGGGVFGQVKLVINDFGTDKGWQAAKHPRFIADLTGNGRGDVVGFGNAGVYVALNNGDGTFQSAKLVLKDFGVQQGWTVSKHRRFVVDLTGDGCADIIGFGEKETLVSYNDGKGNFGPVKALTNDFSFSGGKWAPETTVCWMANLDSSRH
# Assays:
# Assay in all cases: glycan array binding signal (z-score within array); higher = stronger binding
# Settings in all cases: glycan notation: IUPAC condensed, linker removed
# [1] = biological target: Fuc(a1-2)Gal(b1-4)GlcNAc(b1-3)Gal(b1-4)GlcNAc(b1-2)Man(a1-3)[Fuc(a1-2)Gal(b1-4)GlcNAc(b1-3)Gal(b1-4)GlcNAc(b1-2)Man(a1-6)]Man(b1-4)GlcNAc(b1-4)GlcNAc
# In short: (§1)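 Columns mapping to the same glycan were averaged after glycan names were converted to IUPAC-condensed notation. The data come from 3228 arrays in the Consortium for Functional Glycomics database, limited to those with an available protein sequence. Binding is reported as a within-array Z-score averaged across arrays of one protein sequence and across linkers.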
# Fuc(a1-2)[Gal(a1-3)]Gal = biological target: Fuc(a1-2)[Gal(a1-3)]Gal
# In short: as §1
# [2] = biological target: Fuc(a1-2)[Gal(a1-3)]Gal(b1-3)GalNAc(b1-3)Gal(a1-4)Gal(b1-4)Glc
# In short: as §1
# [3] = biological target: Fuc(a1-2)[GalNAc(a1-3)]Gal
# In short: as §1
# [4] = biological target: Gal(a1-3)Gal(b1-3)GlcNAc(b1-3)GalNAc
# In short: as §1
# [5] = biological target: Gal(a1-3)Gal(b1-4)GlcNAc(b1-3)GalNAc
# In short: as §1
# [6] = biological target: Gal(a1-4)Gal(b1-4)GlcNAc(b1-2)Man(a1-3)[Gal(a1-4)Gal(b1-4)GlcNAc(b1-2)Man(a1-6)]Man(b1-4)GlcNAc(b1-4)GlcNAc
# In short: as §1
# [7] = biological target: Gal(b1-3)GlcNAc(b1-3)Gal(b1-4)GlcNAc(b1-6)[Gal(b1-3)GlcNAc(b1-3)]Gal(b1-4)Glc
# In short: as §1
# [8] = biological target: Gal(b1-3)[Fuc(a1-4)]GlcNAc(b1-6)GalNAc
# In short: as §1
# Gal(b1-4)GlcNAc(b1-2)Man = biological target: Gal(b1-4)GlcNAc(b1-2)Man
# In short: as §1
# [9] = biological target: Gal(b1-4)GlcNAc(b1-2)Man(a1-3)[Gal(b1-4)GlcNAc(b1-2)Man(a1-6)][Gal(b1-4)GlcNAc(b1-4)]Man(b1-4)GlcNAc(b1-4)[Fuc(a1-6)]GlcNAc
# In short: as §1
# [10] = biological target: Gal(b1-4)GlcNAc(b1-2)Man(a1-3)[Gal(b1-4)GlcNAc(b1-2)Man(a1-6)][GlcNAc(b1-4)]Man(b1-4)GlcNAc(b1-4)[Fuc(a1-6)]GlcNAc
# In short: as §1
# [11] = biological target: Gal(b1-4)GlcNAc(b1-2)Man(a1-3)[Gal(b1-4)GlcNAc(b1-2)][GlcNAc(b1-4)]Man(b1-4)GlcNAc(b1-4)GlcNAc
# In short: as §1
# [12] = biological target: Gal(b1-4)GlcNAc(b1-3)Gal(b1-4)Glc
# In short: as §1
# [13] = biological target: Gal(b1-4)GlcNAc(b1-3)Gal(b1-4)GlcNAc(b1-3)Gal(b1-4)GlcNAc
# In short: as §1
# [14] = biological target: Gal(b1-4)GlcNAc(b1-3)Gal(b1-4)GlcNAc(b1-3)Gal(b1-4)GlcNAc(b1-3)Gal(b1-4)GlcNAc(b1-3)Gal(b1-4)GlcNAc(b1-2)Man(a1-3)[Gal(b1-4)GlcNAc(b1-3)Gal(b1-4)GlcNAc(b1-3)Gal(b1-4)GlcNAc(b1-3)Gal(b1-4)GlcNAc(b1-3)Gal(b1-4)GlcNAc(b1-2)Man(a1-6)]Man(b1-4)GlcNAc(b1-4)GlcNAc
# In short: as §1
# [15] = biological target: Gal(b1-4)GlcNAc(b1-3)Gal(b1-4)GlcNAc(b1-3)Gal(b1-4)GlcNAc(b1-3)Gal(b1-4)GlcNAc(b1-3)Gal(b1-4)GlcNAc(b1-2)[Gal(b1-4)GlcNAc(b1-3)Gal(b1-4)GlcNAc(b1-3)Gal(b1-4)GlcNAc(b1-3)Gal(b1-4)GlcNAc(b1-3)Gal(b1-4)GlcNAc(b1-6)]Man(a1-6)[Gal(b1-4)GlcNAc(b1-3)Gal(b1-4)GlcNAc(b1-3)Gal(b1-4)GlcNAc(b1-3)Gal(b1-4)GlcNAc(b1-3)Gal(b1-4)GlcNAc(b1-2)Man(a1-3)]Man(b1-4)GlcNAc(b1-4)[Fuc(a1-6)]GlcNAc
# In short: as §1
# [16] = biological target: Gal(b1-4)GlcNAc(b1-3)Gal(b1-4)GlcNAc(b1-3)[Gal(b1-4)GlcNAc(b1-3)Gal(b1-4)GlcNAc(b1-6)]GalNAc
# In short: as §1
# Gal3S(b1-4)GlcNAc6S = biological target: Gal3S(b1-4)GlcNAc6S
# In short: as §1
# GalNAc(b1-4)GlcNAc6S = biological target: GalNAc(b1-4)GlcNAc6S
# In short: as §1
# [17] = biological target: GlcNAc(a1-3)Gal(b1-4)GlcNAc
# In short: as §1
# [18] = biological target: GlcNAc(a1-4)Gal(b1-3)GlcNAc
# In short: as §1
# [19] = biological target: GlcNAc(a1-4)Gal(b1-4)GlcNAc(b1-3)Gal(b1-4)Glc
# In short: as §1
# [20] = biological target: GlcNAc(a1-4)Gal(b1-4)GlcNAc(b1-3)Gal(b1-4)GlcNAc(b1-3)Gal(b1-4)GlcNAc
# In short: as §1
# [21] = biological target: GlcNAc(a1-4)Gal(b1-4)GlcNAc(b1-3)Gal(b1-4)[Fuc(a1-3)]GlcNAc(b1-3)Gal(b1-4)[Fuc(a1-3)]GlcNAc
# In short: as §1
# [22] = biological target: GlcNAc(b1-2)Man(a1-3)[GlcNAc(b1-4)][GlcNAc(b1-2)Man(a1-6)]Man(b1-4)GlcNAc(b1-4)[Fuc(a1-6)]GlcNAc
# In short: as §1
# [23] = biological target: GlcNAc(b1-3)Gal(b1-4)GlcNAc
# In short: as §1
# [24] = biological target: GlcNAc(b1-3)Gal(b1-4)GlcNAc(b1-3)Gal(b1-4)GlcNAc(b1-2)Man(a1-3)[GlcNAc(b1-3)Gal(b1-4)GlcNAc(b1-3)Gal(b1-4)GlcNAc(b1-2)Man(a1-6)]Man(b1-4)GlcNAc(b1-4)GlcNAc
# In short: as §1
# [25] = biological target: GlcNAc(b1-3)Gal(b1-4)GlcNAc(b1-3)Gal(b1-4)GlcNAc(b1-2)Man(a1-3)[GlcNAc(b1-3)Gal(b1-4)GlcNAc(b1-3)Gal(b1-4)GlcNAc(b1-2)Man(a1-6)]Man(b1-4)GlcNAc(b1-4)[Fuc(a1-6)]GlcNAc
# In short: as §1
# [26] = biological target: GlcNAc(b1-3)Gal(b1-4)GlcNAc(b1-3)Gal(b1-4)GlcNAc(b1-3)Gal(b1-4)GlcNAc(b1-2)Man(a1-3)[GlcNAc(b1-3)Gal(b1-4)GlcNAc(b1-3)Gal(b1-4)GlcNAc(b1-3)Gal(b1-4)GlcNAc(b1-2)Man(a1-6)]Man(b1-4)GlcNAc(b1-4)[Fuc(a1-6)]GlcNAc
# In short: as §1
binder,measurement,setting,value
B1,glycan array binding signal (z-score),[1],-0.083
same,glycan array binding signal (z-score),Fuc(a1-2)[Gal(a1-3)]Gal,-0.221
same,glycan array binding signal (z-score),[2],0.126
same,glycan array binding signal (z-score),[3],-0.342
same,glycan array binding signal (z-score),[4],-0.274
same,glycan array binding signal (z-score),[5],-0.36
same,glycan array binding signal (z-score),[6],0.062
same,glycan array binding signal (z-score),[7],-0.234
same,glycan array binding signal (z-score),[8],-0.064
same,glycan array binding signal (z-score),Gal(b1-4)GlcNAc(b1-2)Man,-0.16
same,glycan array binding signal (z-score),[9],-0.282
same,glycan array binding signal (z-score),[10],-0.482
same,glycan array binding signal (z-score),[11],-0.266
same,glycan array binding signal (z-score),[12],-0.317
same,glycan array binding signal (z-score),[13],-0.113
same,glycan array binding signal (z-score),[14],-0.319
same,glycan array binding signal (z-score),[15],0.032
same,glycan array binding signal (z-score),[16],0.004
same,glycan array binding signal (z-score),Gal3S(b1-4)GlcNAc6S,-0.11
same,glycan array binding signal (z-score),GalNAc(b1-4)GlcNAc6S,-0.107
same,glycan array binding signal (z-score),[17],4.67
same,glycan array binding signal (z-score),[18],3.84
same,glycan array binding signal (z-score),[19],4.64
same,glycan array binding signal (z-score),[20],6.15
same,glycan array binding signal (z-score),[21],3.9
same,glycan array binding signal (z-score),[22],-0.068
same,glycan array binding signal (z-score),[23],4.11
same,glycan array binding signal (z-score),[24],3.92
same,glycan array binding signal (z-score),[25],4.05
same,glycan array binding signal (z-score),[26],4.52
